This is a sample that favours compounds with a hit; in the whole collection about 9.2% have one here.
ELG1 genotox: induces genotoxicity in HEK293T cells with luciferase-tagged ELG1; HEK293T ELG1-luciferase reporter, luminescence, 16 h; Potency, µM (top dose mostly 46 µM), without a hit: at the top dose activity change, positive = activation, hits mostly activators; 330,000 tested, 1.3% active; further: % of control where 0% means no effect; nearly all actives have a fitted effect of over 60% in size
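16 hr compound incubation (37 °C, 5% CO2) of HEK293T cells carrying luciferase-tagged ELG1; luciferase then measured by ONE-Glo luminescence after 30 min at RT.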
NPC1 promoter act: activators of NPC1 promoter; 320,000 tested, 2.4% active; Huh7 NPC1 promoter luciferase reporter, 24 h; Potency, µM (series often up to 9.22 µM), inactives show at the top dose activation, most hits filed as activators; further: % of control where 0% means no effect; nearly all actives have a fitted effect of over 60% in size
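Luciferase expression driven by the NPC1 promoter was measured in stably transfected Huh7 cells after a 24 h compound incubation, using a luciferase reagent and a luminescence read.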
ELG1 repair inh: ELG1-dependent DNA repair inhibition. Potency, µM (series often up to 46.1 µM), inactives show top-dose activity change, negative = inhibition, usual class: inhibitors. AID 504467. 330,000 tested, 2.3% active. HEK293T ELG1-luciferase reporter, luminescence, 16 h; DNA damage induced by 5-fluorouridine; further: on the % scale 0 is the no-effect control and ±100 the full control effect; nearly all actives have a fitted effect of over 55% in size
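In this reporter screen, reduction of luminescence relative to DMSO vehicle indicated activity. Compounds and 5-fluorouridine were added together to 2,000 cells per well, incubated for 16 hr at 37 °C, then developed with ONE-Glo.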
Rab9 promoter act: Rab9 promoter activation | Huh7 Rab9 promoter-luciferase reporter, luminescence, 24 h | Potency, µM (doses to about 9.22 µM), for inactives: at the top dose activation, negative = inhibition, usual class: activators | 320,000 tested, 2.8% active | AID 485297; further: % of control where 0% means no effect; nearly all actives have a fitted effect of over 60% in size
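Luminescence from Amplite-detected luciferase (10 minutes, ambient) reports Rab9 promoter activation. Before that, stable Rab9-luciferase Huh7 cells (1500/well, reduced-serum OP-MEM I plus 10% FBS) were exposed to compound for 24 hours at 37C.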
SMN2 splice enh: increases expression of the SMN2 splice variant. HEK293 SMN2-luciferase splicing reporter, luminescence, 30-36 h. AID 1458. Potency, µM (series often up to 46.1 µM), inactives show at the top dose activity change, positive = activation, usual class: activators. 210,000 tested, 2.8% active; further: % of control where 0% means no effect; nearly all actives have a fitted effect of over 55% in size
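HEK293 cells carry an SMN2 […]–luciferase reporter in which exon 7 inclusion puts luciferase in frame. Cells were plated 10-12 h before compound addition, then incubated 30-36 h at 37C. ONE-Glo luminescence was read; sodium butyrate at 4.5 mM final served as control.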
FLuc modulator: inhibits or activates purified firefly luciferase, miR-21 counter-screen; P08659; purified FLuc, Km substrates, luminescence inhibition; Potency, µM (series often up to 57.5 µM), without a hit: top-dose activity change, negative = inhibition, most hits filed as inhibitors; 360,000 tested, 6.9% active; AID 588342;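 further: plate controls were vehicle for no effect and reference inhibitor for full effect; nearly all actives have a fitted effect of over 55% in size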
Target sequence (P08659 whole entry, looked up): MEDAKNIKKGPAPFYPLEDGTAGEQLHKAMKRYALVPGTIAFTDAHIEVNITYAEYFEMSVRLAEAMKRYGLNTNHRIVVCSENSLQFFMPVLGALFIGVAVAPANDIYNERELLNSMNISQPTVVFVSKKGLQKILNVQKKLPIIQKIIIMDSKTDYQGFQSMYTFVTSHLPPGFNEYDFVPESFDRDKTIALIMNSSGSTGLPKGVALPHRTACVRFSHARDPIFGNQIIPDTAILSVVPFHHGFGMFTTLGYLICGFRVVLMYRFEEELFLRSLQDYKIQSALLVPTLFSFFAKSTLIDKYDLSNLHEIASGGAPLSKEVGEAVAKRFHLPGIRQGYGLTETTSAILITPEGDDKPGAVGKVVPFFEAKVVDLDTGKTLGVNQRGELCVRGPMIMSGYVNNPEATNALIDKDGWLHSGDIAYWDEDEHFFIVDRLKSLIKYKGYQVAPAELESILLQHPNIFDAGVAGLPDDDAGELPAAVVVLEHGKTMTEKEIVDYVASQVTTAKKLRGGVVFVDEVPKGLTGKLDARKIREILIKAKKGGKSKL
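Purified P. pyralis luciferase (10nM final) with 10uM D-luciferin and 10uM ATP (Km levels) in 50mM Tris acetate pH 7.5, 10mM Mg acetate, 0.01% Tween-20, 0.05% BSA; qHTS 6-point titration, ~60 µM downward; luminescence read.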
Numbers without * were called inactive; ? = inconclusive; / = not tested or not shown; [ ] = dose if it differs, or a comment. The call rests on the fitted dose curve; in most records, active means well fitted curve in the direction sought with a large enough effect; inconclusive means small, poorly fitted or top-dose-only effect, or another doubt; inactive means no such curve, though single readings can be large; an effect the other way counts as inactive or inconclusive. Potency means the concentration at half of the fitted maximal effect.

SMILES	ELG1 genotox	NPC1 promoter act	ELG1 repair inh	Rab9 promoter act	SMN2 splice enh	FLuc modulator
Nc1cc(Cl)nc(N/N=C/c2c(O)ccc3ccccc23)n1	?	?	?	2.5µM*	?	2.7µM*
Cc1ccc(-c2nc3ccccc3nc2NN)cc1	8.2µM*	6%	?	?	/	1.3µM*
CCc1ccc(C(=O)c2cn(CC(=O)Nc3ccc(F)cc3)c3cc4c(cc3c2=O)OCO4)cc1	/	/	/	/	-9%	-2%
O=C1CCC(C(=O)N2CCSCC2)CN1CCc1ccccc1 (stereo not drawn)	-8%	2%	?	7%	/	1%
Cc1cc(C(=O)NC2=NCCS2)cs1	16µM*	2.5µM*	?	1.6µM*	11µM*	8.5µM*
Cc1ccccc1NC(=O)C1Cc2ccccc2CN1C(=O)c1ccco1 (stereo not drawn)	23µM*	2.8µM*	?	?	/	?
OC(COc1ccc(OCc2ccccc2)cc1)CN1CCCCC1 (stereo not drawn)	16µM*	30%	?	?	28%	?
Cc1ccc(OCC(=O)Nc2ccc(-c3nc4ccccc4o3)cc2)c(C)c1	/	/	/	/	?	-1%
COC(=O)c1ccc(OC)c(Cn2c(=O)n(C)c(=O)c3ccccc32)c1	4%	-2%	2%	-5%	/	1%
O=C(C[C@H]1C/C=C/CC[C@H](Cc2ccc(F)cc2)C(=O)O[C@H](c2ccccc2)CNC1=O)NCCO	4%	/	-7%	/	/	/
O=c1oc(CCCO)cc2ccc(Br)cc12	1%	/	24%	/	/	/
O=C(CSCc1ccc(F)cc1)Nc1nc2c(s1)CCCC2	-1%	-5%	11%	7%	-6%	-12%
O=C(O)[C@@H]1[C@@H](C(=O)Nc2ccccc2)[C@@H]2C=C[C@@H]1O2	/	/	/	/	-10%[9.22 µM]	/
Cc1c(C(=O)Nc2ccc3c(c2)CCC3)cccc1[N+](=O)[O-]	?	?	?	?	/	13µM*
O=C(N/N=C/c1ccc2c(c1)OCO2)c1ccn(Cc2ccc(Cl)cc2)n1	?	17%	14%	-1%	/	?
O=C(CN(C(=O)CNC(=O)c1cccs1)c1cccc(F)c1)NC1CCCC1	5%	1%	-3%	0%	/	0%
ClCc1nc2ccccc2c2ccccc12	-24%	1%	?	1%	/	3%
N/C(=N\OC(=O)CCCOc1ccccc1)c1ccccn1	10%	5%	?	9%	3%	17µM*
Cc1ccc(-n2ncc(C(=O)NCCCN3CCN(C)CC3)c2C2CCN(C(=O)OC(C)(C)C)CC2)cc1	/	/	/	/	/	-3%
O=C(CSc1cccc[n+]1[O-])c1cc2ccccc2o1	?	?	?	?	-25%	19µM*
CN(C)S(=O)(=O)N1CCc2ccc(NC(=O)c3ccc(C(F)(F)F)cc3)cc2C1	5%	-13%	9.2µM*	-25%	/	4.8µM*
Cn1cc(C(=O)c2ccc(Cl)cc2Cl)cc1C(=O)N/N=C(\N)COc1ccc(Cl)cc1Cl	-26%	-6%	23µM*	-6%	-9%	3%
Cc1cccc(C)c1NC(=O)c1nc(SC(C)C)ncc1Cl	/	/	/	/	-7%	-10%
Cc1ccc(OCc2nc(-c3cccnc3)no2)cc1C	11%	14%	?	17%	15%	?
CCCCC(=O)c1c(O)c2ccccc2oc1=O	-9%	1%	?	-1%	-12%	?
SMILES	ELG1 genotox	NPC1 promoter act	ELG1 repair inh	Rab9 promoter act	SMN2 splice enh	FLuc modulator
CCN(CC)c1ccc(NC(=O)Nc2cccc3ccccc23)cc1	16%	?	?	18%	/	2.1µM*
COc1ccc(-n2cc(CNCCN3CCOC3=O)c(-c3ccccc3Cl)n2)cc1	0%	-3%	16%	1%	/	17µM*
COc1cccc(NC(=O)c2sc3nc(N4CCOCC4)c4c(c3c2N)CCCC4)c1	10%	-3%	-6%	4%	/	-18%
O=C(O)c1ccc(S(=O)(=O)N[C@H](Cc2ccc(C(F)(F)F)cc2)C(=O)O)cc1	/	-2%	/	-1%	/	3%
COc1cc(Cl)c(C)cc1NC(=O)c1cc2c(=O)oc3ccccc3c2s1	/	/	/	/	4%	-4%
CN(C)c1ccc(NC(=O)c2cn(-c3ccccc3)nc2-c2cccs2)cc1	11%	13%	-19%	6%	23%	6.7µM*
O=[N+]([O-])c1ccc(O)c(Nc2ncnc3ccccc23)c1	1%	?	9%	14%	/	0.54µM*
COc1ccc2c(c1)CCc1c(C(=O)NCC(C)C)noc1-2	13µM*	1.1µM*	?	1.4µM*	4.5µM*	3.4µM*
O=C(O)c1ccc(N2C(=O)c3[nH]nc(-c4ccccc4)c3C2c2cccc(F)c2)cc1 (stereo not drawn)	/	/	/	/	6%	-14%
CC(C)(C)c1ccc(C(=O)Nc2ccc(CC(=O)O)cc2)o1	-7%	-15%	0%	-19%	-28%	4.3µM*
O=C(N/N=C/c1ccccc1)c1ccc(-c2ccccc2)cc1	5%	15%	14%	?	/	-17%
O=C(CSc1nc2nc3c(cc2c(=O)n1-c1ccccc1)CCCC3)Nc1cccc2ccccc12	-2%	1%	?	-4%	13%	0%
O=c1c2c3c(sc2nc2n1CCCCC2)CCCC3	23µM*	?	?	?	?	19µM*
O=C(Nc1ccc(NC(=O)c2ccccc2F)cn1)c1ccco1	?	0.32µM*	?	0.56µM*	/	1.9µM*
COc1ccc2nc(N3CCN(C(=O)c4ccco4)CC3)sc2c1	/	/	/	/	/	27µM*
Fc1ccccc1-c1nc(-c2ccccc2)no1	?	3.5µM*	?	2.8µM*	11µM*	0.6µM*
Cc1ccc(-n2ncc(N(C)C)c(Cl)c2=O)cc1	?	0.4µM*	?	1.1µM*	?	5.4µM*
C=CCOC(=O)C1=C[C@@H](c2ccc(Br)cc2)C[C@@H](OCc2ccc(CO)cc2)O1	-4%	-1%	1%	0%	/	-11%
COc1cc(NC(=O)c2ccc(OCc3c(C)noc3C)c(OC)c2)cc(OC)c1	5%	/	21µM*	/	/	/
N/C(=N\OC(=O)Cc1cccs1)c1ccccc1	?	?	?	27%	-4%	15µM*
COc1ccccc1NC(=O)CNC(=O)Cn1cnc2sc(C)c(C)c2c1=O	3%	1%	2%	-10%	/	3%
Cc1ccc(C)n1-c1cc([N+](=O)[O-])ccc1-n1ccnc1	12%	3%	11%	-4%	/	-2%

Assay outcomes deposited in PubChem by National Center for Advancing Translational Sciences (NCATS).
